4-MU autofl: compounds fluorescent in 4-MU spectral region; compound autofluorescence, 340/450 nm, 4-MU equivalents; hits give high values; max dye-equivalent concentration, M; actives 11% (n = 59,000); AID 589; in the data active = max dye-equivalent concentration above about 10 nM; inconclusive = mostly about 1.1 nM to 9.6 nM
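Compounds in 100 mM Tris, pH 8.0, incubated 15 min at room temperature, then fluorescence read at 340 nm excitation/450 nm emission. Signal converted to 4-MU dye-equivalent concentration using an on-plate six-point 4-MU standard curve.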
HADH2 inhib: HADH2 (human) dehydrogenase inhibition | Q99714 | actives 3.4% (n = 73,000) | Potency, µM (series often up to 57.1 µM), without a hit: at the highest dose activity change, negative = inhibition, usual class: inhibitors | recombinant HADH2, NADH fluorescence, beta-hydroxybutyryl-CoA; note: potency is the fitted concentration of half-maximal effect; % is set by controls: 0 for no effect and ±100 for the full control effect; nearly all actives have a fitted effect of over 60% in size
Target sequence (Q99714 whole entry, looked up, one chain of several): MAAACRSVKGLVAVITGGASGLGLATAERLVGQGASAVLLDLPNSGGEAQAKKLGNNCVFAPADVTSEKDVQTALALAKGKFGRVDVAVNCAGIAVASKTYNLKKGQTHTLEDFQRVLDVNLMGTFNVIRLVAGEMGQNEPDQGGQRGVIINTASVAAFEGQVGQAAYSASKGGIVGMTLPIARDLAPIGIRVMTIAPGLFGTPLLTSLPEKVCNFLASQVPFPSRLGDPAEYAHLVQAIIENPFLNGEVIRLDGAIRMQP
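Activity measured as NADH fluorescence gain (360/450 nm), taken as the change between first and last reads of a 4-min kinetic run. Conditions: pH 9.0 Tris buffer, 20 nM E. coli-expressed His-tagged enzyme, 1 mM NAD+, 90 uM beta-hydroxybutyryl-CoA; 15-min compound preincubation.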
HSD17B inh: blocks hydroxysteroid 17-beta dehydrogenase activity; recombinant HSD17B10, NADH fluorescence kinetic; Q99714; actives 7.6% (n = 75,000); Potency, µM (top dose mostly 57.1 µM), for the others: top-dose activity change, negative = inhibition, hits mostly inhibitors;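 note: the protocol describes HADH2 (HSD17B10) and not the HSD17B4 of the title; potency is the fitted concentration of half-maximal effect; % is set by controls: 0 for no effect and ±100 for the full control effect; nearly all actives have a fitted effect of over 70% in size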
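20 nM HADH2, pH 9.0 Tris/Tween; cpd preinc 15 min RT; start w/ 1 mM NAD+ + 90 uM b-hydroxybutyryl-CoA; kinetic fluor ex360/em450 q30s x 4 min; delta last-first.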
AID923: qHTS Assay for Allosteric/Competitive Inhibitors of Caspase-1: Spectroscopic Profiling in AFC Spectral Region; compound fluorescence, AFC spectral region (405/520 nm); Potency, µM (series often up to 57.5 µM), inactives show at the highest dose fluorescence increase, most hits filed as activators; actives 1.1% (n = 75,000); note: potency is the fitted concentration of half-maximal effect; 0% is about no effect
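Titrations up to 57 uM read every 20 sec for 3 min (405/520 nm) with 50 nM caspase 1 and 5 uM Ac-WEHD-AFC, pH 7.5 HEPES buffer. Fluorescence-vs-time intercept gave baseline, scaled against on-plate AFC standard.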
CRE-bla Fsk: CRE-bla signaling modulation under forskolin stimulation | CHO CRE-bla reporter (cAMP response element driving beta-lactamase), forskolin EC10, beta-lactamase ratio | Potency, µM (doses to about 38.2 µM), for the others: top-dose activity change, negative = inhibition, usual class: activators | actives 2.5% (n = 71,000); active = well fitted activation curve with a large enough effect in the signal ratio, with a control signal flat, not every such curve was filed as active; inconclusive = small, poorly fitted or top-dose-only effect, or effect the other way, or a change in a side signal; the % refers to the signal ratio; note: potency is the fitted concentration of half-maximal effect; % of control where 0% means no effect
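Cells were plated overnight at 37 °C, exposed to compound titrations plus EC10 NKH 477 for 3 h, then given CCF4 dye for 2 h at room temperature. Blue/green (460/530 nm) ratio was converted to %Activity and AC50 values calculated.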
A350 fluor: compound fluoresces in the Alexa 350 spectral region; actives 11% (n = 59,000); max dye-equivalent concentration, M; AID 590; Compound autofluorescence, 340/450 nm, Alexa 350 dye-equivalents; hits give high values; in the data active = max dye-equivalent concentration above about 10 nM; inconclusive = mostly about 1.1 nM to 9.6 nM
The depositor's hits bear a star; i = inactive; ? = inconclusive; · = not tested or not shown; [ ] = another dose, or the depositor's remark. Rows were chosen to be rich in hits. Some 14% of all compounds tested hit in one or more screens of this group. Unless noted, calls come from the whole dose curve; as a rule, active = well fitted curve in the direction sought with a large enough effect; inconclusive = small, poorly fitted or top-dose-only effect, or another doubt; inactive = no such curve, though single readings can be large; an effect the other way counts as inactive or inconclusive.

SMILES	4-MU autofl	HADH2 inhib	HSD17B inh	AID923	CRE-bla Fsk	A350 fluor
Cc1cccn2c(=O)c3cc(C(=O)N4CCc5ccccc5C4)n(C)c3nc12	4.1e-07M*	?	3.2µM*	6%	?	5.4e-07M*
O=C1c2ccccc2NC(c2ccc3c(c2)OCCO3)N1c1ccc2c(c1)OCCO2 (centres undefined)	8.7e-08M*	?	32µM*	2%	-3%	1.8e-08M*
CCCn1c(C)nc2c(NCCN(C)C)nc(C)nc21	·	16%	19%	-2%	4%	·
CCCn1c(-c2ccc(F)cc2)nc2c(NCC3CCN(C)CC3)nc(C)nc21	·	-11%	25µM*	0%	-10%	·
Cc1csc2ncc(C(=O)NCc3ccco3)c(=O)n12	2.3e-07M*	32µM*	25µM*	1%	12%	2.1e-07M*
CCCC(=O)N(c1ccc2oc(=O)sc2c1)S(=O)(=O)c1cccs1	i	1.3µM*	25µM*	1%	-4%	i
CCOCCn1c(SCCCc2ccccc2)nc2c1c(=O)[nH]c(=O)n2C	i	?	-19%	0%	4%	i
Cc1ccc(N2CCN(C(=S)c3ccc(N(C)C)cc3)CC2)cc1	i	4µM*	-28%	-1%	-4%	i
Cc1cc(O)c(C(C)C)cc1N=Cc1ccccc1O	i	-16%[11.4 µM]	-3%[11.4 µM]	1%[11.5 µM]	2%[7.6 µM]	i
Cc1[nH]nc2c1-c1nc3ccccc3nc1C(C)(C)C2	1.9e-06M*	32µM*	25µM*	-1%	?	2.3e-06M*
CC(=O)Nc1cc(CN2CCCCC2)c(O)c2ncccc12	i	-20%[11.4 µM]	1%[11.4 µM]	-4%[11.5 µM]	1%[7.6 µM]	i
O=C(O)COc1ccc2c(-c3ccccc3)cc(=O)oc2c1	i	20%	-16%	2%	-6%	?
CC(C)N(C)C1CCN(C(=O)Nc2ccc(Cl)c(Cl)c2)CC1	2e-08M*	3%	-3%	-1%	?	?
COc1ccc(C(C(=O)NC2CCCCC2)N(CC2CCCO2)C(=O)CNC(=O)c2ccco2)cc1 (centres undefined)	i	8%	-4%	-3%	-4%	?
N#Cc1cccc(NC(=O)N2CC[C@@]3(CCCN(C(=O)c4cccc(F)c4)C3)C2)c1	i	-10%	2%	-2%	-1%	i
Cc1noc(C)c1-c1nc(NCc2cccs2)c2ccccc2n1	i	25µM*	?	2%	?	i
Cc1ncoc1C(=O)Nc1cccc(Cl)c1	i	?	-7%	1%	8%	i
c1ccc2c(c1)[nH]c1c(NCC3CCCO3)ncnc12 (centres undefined)	?	9%	32µM*	1%	10%	?
O=C(Nc1sc2c(c1C(=O)NCc1ccco1)CCCC2)c1ccc2c(c1)OCO2	2e-07M*	25µM*	32µM*	14%	?	1.7e-07M*
CCOc1ccc2nc(NCCNC(=O)CC)c(C#N)cc2c1	i	17%	0%	1%	?	i
CCOC(=O)C1CCN(C(=O)CCNC(=O)c2cc(OC)c(OC)c(OC)c2)CC1	3.7e-08M*	13%	-8%	0%	9%	?
CCOC(=O)c1sc(NC(=O)c2ccco2)nc1-c1ccccc1	·	-3%	-2%	0%	?	·
O=C1C=CC(=O)c2c1ccc1c2ccc2ccccc21	2e-08M*	-22%[25.6 µM]	-21%[25.6 µM]	-1%[25.7 µM]	5%[17.1 µM]	1.9e-08M*
CCOC(=O)OCC1OC(c2ccc(C(C)=O)cc2)C=CC1OC(=O)OCC (centres undefined)	·	11%[11.4 µM]	4µM*	3%[11.5 µM]	·	·
COc1ccccc1CNc1ncncc1-c1ccccc1OC	i	8%	1%	0%	15%	i
COc1cc2cc(C(c3nnnn3C3CCCC3)N(C)C3CCCCC3)c(=O)[nH]c2cc1OC (centres undefined)	8.2e-08M*	-21%	?	3%	13µM*	6.6e-08M*
Cc1noc(C)c1C(=O)N1CCC2(CCN(C(=O)NC(C)C)CC2)CC1	i	7%	2%	2%	0%	i

Bioassay records (PubChem BioAssay)
